Assay results reported in PubChem BioAssay (NCI).
The panel holds about 83,000 compounds, 20% with a hit somewhere; the sample as a whole holds those more often.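 Growth was measured after 48 h exposure to one concentration of compound in 96-well plates. Values under 10 count as active.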 Values without a mark were called inactive. Active and inactive are the calls of the source.

Tested on: HL-60(TB) leukemia
Assay: NCI-60 one-dose screen, 48 h (100 = growth as untreated, 0 = no growth, -100 = all killed)
Details: 10 µM unless noted

SMILES	growth
Oc1c(Cl)cc(Oc2cc(Cl)c(O)c(CN3CCOCC3)c2)cc1CN1CCOCC1	86.7%
COc1cc(/C=C/c2ccnc3ccccc23)cc(OC)c1OC	15.7%
Nc1ccc(Sc2ccc([N+](=O)[O-])c3nonc23)cc1	42.8%
CC(=O)CC(C)(C)c1ccc(Cl)cc1	69.9%
Cc1n[nH]c(=O)n(/N=C\c2c[nH]c3ccccc23)c1=O	89.1%
C/C(=N\Nc1cc(C)c2cc(C)ccc2n1)c1ccccn1	-54.9% (active)
O=C1/C(=C/c2ccc(F)c(F)c2)CN(C(=O)C(Cl)Cl)C/C1=C\c1ccc(F)c(F)c1	-47.1% (active)
NCC(=O)NC(CC(=O)O)C(=O)O (centres undefined)	90.7%
COc1cc(/C=C/CO)cc(OC)c1O[C@@H]1O[C@H](CO)[C@@H](O)[C@H](O)[C@H]1O	85.9%
O=C(CCCCCCC(=O)Nc1ccccc1)NO	-0.31% (active)
Cc1ccc(/C=C(\C#N)n2nc3cccc(F)c3n2)cc1	86.6%
O=C(c1ccc(C(F)(F)F)c(Cl)c1)N(Cc1ccc(Cl)cc1)c1ccc(-c2cc(C(F)(F)F)[nH]n2)c(O)c1	-14.9% (active)
COc1ccc(-c2nc(N=Nc3c(O)[nH]c4ccccc34)nc(N3CCOCC3)c2C#N)cc1	90.5%
O=C(NO)c1ccc(Cn2c(=O)n(CCc3ccccc3)c(=O)c3ccccc32)cc1	36.2%
COc1cc(/C=C2\C(=O)N(CCCOc3cc(O)c4c(=O)cc(-c5ccccc5)oc4c3)c3ccccc32)cc(OC)c1O	47.2%
COC(=O)C1=CCC(n2cnc3c(N)ncnc32)O1 (centres undefined)	94%
CCNCC(C)(C)O	102%
Cc1nc2ccccc2c(=O)n1-c1cccc(OCc2cn(-c3cccc(O)c3)nn2)c1	101%
N#CC1=C(N)Oc2nc[nH]c(=O)c2C1c1cccs1 (centres undefined)	98.8%
C(=C\c1n(Cc2ccc3ccccc3c2)c(-c2ccccc2)c(-c2ccccc2)[n+]1Cc1ccc2ccccc2c1)/c1ccccc1	-42% (active)
O=C1Nc2ccccc2/C1=C/c1cn(CC(O)Cn2cc(/C=C3\C(=O)Nc4ccccc43)c3ccccc32)c2ccccc12 (centres undefined)	-10.2% (active)

SMILES	growth
C/C(=C\CCc1ccoc1)CC/C=C(\C)CCCN1CCOCC1	35.5%
O=C(O)c1ccc(N=CC(=O)c2ccc(-c3ccccc3)cc2)cc1	77.4%
C=C(C)[C@@H]1CC[C@]2(C(=O)O)CC[C@]3(C)[C@H](CC[C@@H]4[C@@]5(C)C/C(=C/c6ccco6)C(=O)C(C)(C)[C@@H]5CC[C@]43C)[C@@H]12	-17.2% [100 µM] (active)
Nc1nc2c(ncn2C2OC3COP(=O)(O)OC4C(COP(=O)(O)OC2C3O)OC(n2cnc3c(N)ncnc32)C4O)c(=O)[nH]1 (centres undefined)	103%
O=C1CC(SC(=S)C2CCCC2=O)C(=O)N1 (centres undefined)	97%
COc1cccc(/C=N/C(=S)NC2(C)C3CCC(C3)C2(C)C)c1O (centres undefined)	75.5%
CCN(CC)CCOc1ccc(/C(=C(\C)c2ccc(OC)c(F)c2)c2ccc(Cl)cc2)cc1	68.6%
COc1cc2nc(NC3CCCC3)nc(NC3CCN(C(C)C)CC3)c2cc1OC	88.7%
Cc1c(C(=O)OCCO)cc(-c2ccc(Cl)cc2)n1-c1ccc(Cl)cc1Cl	59.7%
C[C@H]1[C@H]2[C@H]3CC[C@@H]4[C@@]5(C)CC[C@H](O)C(C)(C)[C@@H]5CC[C@@]4(C)[C@]3(C)CC[C@]23CO[C@]1(C)[C@@H](C(=O)/C=C\c1cccnc1)C3	47.5%
O=C1c2c(c3c4cc(F)ccc4oc3c3[nH]c4ccccc4c23)C(=O)N1O	41.8%
Cc1ccnc2c(NC(C)CCCN)cc(O)c(O)c12 (centres undefined)	7.56% (active)
O=C(/C=C/c1ccc([N+](=O)[O-])cc1)c1ccc2c3c(cccc13)CC2	14.4%
O=C1CC(=O)N(c2ccccc2)O1	103%
C/C(=N\Nc1ccc(Cl)cn1)c1ccc2ccccc2n1	-15.3% (active)
C=CCNC(=O)c1ccc(OC)cc1	87.7%
CC(=O)NCC(=O)Nc1ccc(-c2nnc3ccccn23)nc1.CC(=O)NCC(=O)Nc1ccc(-c2nnc3ccccn23)nc1.[Pt+2]	109%
Cc1nnc(-c2cc3c(ccc4ccccc43)oc2=O)c2cn(-c3ccc(Cl)cc3)nc12	84.4%
CCCCC(CC)OC(=O)C(Br)CC (centres undefined)	99.6%
CN(C)Cc1cn(-c2ncc(-c3ccc(C(F)(F)F)cc3)c(NC3CCCCCC3)n2)nn1	83.3%
O=C1c2ccccc2NC(c2cn(-c3ccccc3)nc2-c2cccnc2)N1Cc1ccccc1 (centres undefined)	9.6% (active)

SMILES	growth
Clc1ccc(C(SCc2ccccc2)SCc2ccccc2)cc1	97.6%
CCc1c2c(nc3ccc(OC(=O)OCc4ccc(B5OC(C)(C)C(C)(C)O5)cc4)cc13)-c1cc3c(c(=O)n1C2)COC(=O)[C@]3(O)CC	12%
Cc1nc2ccccc2n1CC1NC(=O)NC1=O (centres undefined)	95.1%
CCCCCCCCCCCCCCCc1ccc(N)c(OC2OC(CO)C(O)C(O)C2O)c1 (centres undefined)	23%
Clc1ncccc1Nc1ccc2nnc(-c3ccncc3)n2n1	89.5%
Cc1ccc2nc(-c3c(CCCO)noc3N)[nH]c(=O)c2c1	89.8%
Cc1ccc2c(Cn3cc(CSc4nc5ccccc5o4)nn3)cc(=O)oc2c1	109%
C[C@]12CC[C@@H]3c4ccc(O)cc4CC[C@H]3[C@@H]1CC[C@@H]2NS(=O)(=O)c1cccc(Br)c1	35.2%
N#Cc1c(N2CCOCC2)nc(=S)[nH]c1-c1ccco1	70.7%
COc1ccc(NC(=O)CCl)cc1	69.8%
CN1CCN(c2ccc(-c3cc4c(Nc5ccc(F)c(Cl)c5)ncnn4c3)cn2)CC1	72.8%
CC12CC3CC1C(C(=O)O2)C3C(=O)O (centres undefined)	95.6%
C/C(=N\Nc1ccc(Cl)cn1)c1ccccn1	-27.4% (active)
COc1ccc(C(=O)NC(=O)Nc2ccc3c(c2)NC(=O)/C3=C\c2[nH]c(C)c(CCC(=O)O)c2C)c(F)c1	43.2%
CN1CCN(c2ccc3nc(-c4cc(C(C)(C)C)c(O)c(C(C)(C)C)c4)[nH]c3c2)CC1	68.6%
CCn1c(=O)c(C(=O)NCCCO)c(O)c2ccccc21	90.5%
COc1ccc(Nc2ncccc2/C=C/C(=O)c2cc(OC)c(OC)c(OC)c2)cc1	-42.4% (active)
COc1ccc(/C=N/Nc2nc3ccccc3s2)cc1	84.9%
O=C1c2cccnc2-c2ncccc21	95.4% [100 µM]
CCOc1ccccc1Cn1ccnc1CCc1c(Cl)c(O)cc(O)c1C(=O)OC	106%
COc1cc(N2C(=O)[C@H](Cl)C2c2ccc(SC)cc2)cc(OC)c1OC (some centres undefined)	-36.1% (active)

SMILES	growth
COc1cc(OC)c(/C=C/S(=O)(=O)Cc2cnc(OC)c(N)c2)c(OC)c1	-39.5% (active)
COCCn1cc(-c2nc(-c3cn(CCOC)c4ncccc34)cs2)c2cc(F)ccc21	97.8%
COC(=O)C1=Nc2ccc(F)cc2/C1=C/c1sc(=S)[nH]c1O	-28.8% (active)
O=C(NNC(=S)Nc1ccccc1)c1ccc(Nc2ncnc3c2cnn3-c2cccc(Br)c2)cc1	111%
C=CC(=O)N1CCC[C@@H](n2nc(-c3ccc(Oc4ccccc4)cc3)c3c(N)ncnc32)C1	82.5%
COc1ccccc1/C=C/C(=O)c1ccccc1	51.8%
O=C(N=c1n(-c2ccccc2)nc2n1CCN2C1=NCCN1)c1ccc(Cl)cc1	95.8%
COc1ccc(C(c2cc(OC)c(OC)c(OC)c2)N2CCN(Cc3ccccc3)CC2)cc1 (centres undefined)	23%
COC(=O)c1ccc(NC(=O)c2ccc(-c3cccc([N+](=O)[O-])c3)o2)cc1	101%
O=C(CSc1ccc(Cl)cc1)Nc1ccc(-c2nc3ccccc3s2)c(Cl)c1	63.4%
Cc1ccc(/C=C/C(=O)c2cccc(OCCCOc3cccc(C(=O)/C=C/c4ccc(C)cc4)c3)c2)cc1	57.6%
CN1CCN(Cc2ccc(NC(=O)c3cncc(C#Cc4cnn5ccccc45)c3)cc2C(F)(F)F)CC1	-21.3% (active)
Brc1ccc(C2CC(c3cccc(Nc4ccncc4)c3)=NN2c2ccccc2)cc1 (centres undefined)	56.9%
CC(=O)OC1/C=C\CC/C=C\C1 (centres undefined)	101%
CC(=O)CC1CCCC1c1ccc2ccccc2c1 (centres undefined)	101%
CC(C)[C@H]1COC(=O)N1[C@@H]1C(=O)N([C@@H](CCC(=O)N2CCN(C3CCCC3)CC2)C(=O)N[C@@H]2CCCc3ccccc32)[C@@H]1/C=C/c1cccc(Cl)c1	5.13% (active)
CC(=O)N1N=C(c2ccc(Nc3nc(Nc4ccc(F)cc4)nc(Nc4ccc(F)cc4)n3)cc2)CC1c1ccc(N(C)C)cc1 (centres undefined)	10% (active)
COC(=O)c1c2c(c(C)[n+]([O-])c1C)C(=O)C=C(NCc1ccc(F)c(Cl)c1)C2=O	-28.9% (active)
Nc1n[nH]c2cccc(C#Cc3cccc(C(=O)Nc4ccc(CN5CCOCC5)c(C(F)(F)F)c4)c3)c12	7.67% (active)
Cn1ccnc1C(=O)/C=C/c1ccc(CC(=O)Nc2ccc(F)cc2)cc1	18.8%
COc1ccc(-c2nnc(N3CCN(C(=O)CN4CCN(c5ccc(OC)cc5)CC4)CC3)nc2-c2ccc(OC)cc2)cc1	-71.6% (active)
